# Shown are actives, neighbours in structure and some others; about 0.77% of the full set was active somewhere.
# TbPYK inhibitor: T. brucei pyruvate kinase inhibition; Q57TT1; TbPYK enzyme, Kinase-Glo Plus ATP luminescence, 45 min; Potency, µM (highest dose often 76.8 µM), inactives show at the top dose activity, negative = inhibition, most hits filed as inhibitors; 410,000 compounds, 0.12% hits; note: % is set by controls: 0 for no effect and ±100 for the full control effect; nearly all actives have a fitted effect of over 50% in size
#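 Readout: single end-point luminescence (Kinase-Glo Plus, 10 min). Reaction conditions were TbPYK/substrate plus 130 uM ADP, 45 min at RT, pH 7.2 TEA buffer. No-enzyme wells served as controls, and data were normalized before concentration-response fitting.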
# NS1 inh: inhibitors of influenza NS1 protein function; Potency, µM (top dose mostly 46.1 µM), for the others: top-dose activity, positive = more growth; 270,000 compounds, 0.4% hits; calls by dose curve; note: actives are rising curves; nearly all actives have a fitted effect of over 50% in size
#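 Compounds were scored for reversing the slow growth caused by influenza A NS1 in S. cerevisiae, measured by optical density at 600 nm. Assay medium contained 2% galactose at pH 6.0; NS1-free yeast of the same strain were the positive control.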
# LmPK inh: inhibitors of Leishmania mexicana pyruvate kinase; Q27686; purified LmPK, Kinase-Glo ATP luminescence, 1 h; Potency, µM (titrated, usually from 57.5 µM), without a hit: at the top dose activity change, negative = inhibition, hits mostly inhibitors; 290,000 compounds, 0.37% hits; note: % is set by controls: 0 for no effect and ±100 for the full control effect
# Target sequence (Q27686 whole entry, looked up): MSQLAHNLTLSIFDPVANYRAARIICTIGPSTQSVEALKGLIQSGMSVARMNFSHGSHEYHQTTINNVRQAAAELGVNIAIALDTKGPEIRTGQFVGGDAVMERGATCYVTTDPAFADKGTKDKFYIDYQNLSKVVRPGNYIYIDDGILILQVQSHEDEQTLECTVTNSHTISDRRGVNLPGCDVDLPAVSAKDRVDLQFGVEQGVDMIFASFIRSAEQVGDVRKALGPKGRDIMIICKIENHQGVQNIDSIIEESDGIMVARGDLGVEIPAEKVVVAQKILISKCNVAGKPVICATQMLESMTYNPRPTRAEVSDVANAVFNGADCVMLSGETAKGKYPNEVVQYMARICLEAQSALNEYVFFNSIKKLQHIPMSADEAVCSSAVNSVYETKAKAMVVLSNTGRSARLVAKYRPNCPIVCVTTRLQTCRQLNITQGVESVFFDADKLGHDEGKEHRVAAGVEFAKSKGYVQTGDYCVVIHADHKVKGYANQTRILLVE
#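 In 50 mM imidazole pH 7.2 with 7 mM MgCl2, LmPK (0.1 nM) turned over PEP (0.5 mM) and ADP (0.1 mM) for 1 h at room temperature. Luciferase read-out of ATP.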
# RE007 growth inh: less growth of the S. pombe RE007 Vpr strain. S. pombe RE007 Vpr strain, BacTiter-Glo ATP luminescence, 24 h. Potency, µM (titrated, usually from 92.2 µM), for the others: top-dose activity change, negative = less growth, usual class: inhibitors. 360,000 compounds, 0.21% hits; active = well fitted falling curve with a large enough effect; inconclusive = small, poorly fitted or top-dose-only effect; inactive = no such curve, though single readings can be large or run the other way; note: % is set by controls: 0 for no effect and ±100 for the full control effect; nearly all actives have a fitted effect of over 50% in size
#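 Fission yeast RE007 carrying one integrated HIV-1 vpr copy, seeded at OD 0.01 in PMG+AL medium with 23 nL pinned compound. Grown 24 h at 30 degrees; viability read by BacTiter-Glo luminescence after 5 min.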
# The depositor's hits bear a star; ? = inconclusive; . = no result shown; [ ] = another dose, or the depositor's remark. Unless noted, calls come from the whole dose curve; as a rule, active = well fitted curve in the direction sought with a large enough effect; inconclusive = small, poorly fitted or top-dose-only effect, or another doubt; inactive = no such curve, though single readings can be large; an effect the other way counts as inactive or inconclusive. Potency is the fitted concentration of half-maximal effect.
SMILES,TbPYK inhibitor,NS1 inh,LmPK inh,RE007 growth inh
CCCCCCCCSC1=CC(=O)C(OC)=C(OC)C1=O,14.1µM*,.,.,-7.8%
CC1=C(O)C(=O)C=C2C1=CC=C1C2(C)CCC2(C)C3CC(C)(C(=O)O)CCC3(C)CCC12C (stereo unspecified),35.5µM*,.,.,?
Cc1cc(N2C(=O)C=CC2=O)c([N+](=O)[O-])cc1C,28.2µM*,-36.0%,?,?
CCN1CCN(C(=O)N[C@H](C(=O)N[C@@H]2C(=O)N3[C@@H](C(=O)O)C(C)(C)S[C@@H]23)c2ccccc2)C(=O)C1=O,8.1%,.,.,.
Cc1ccc(N/C=C/C(=O)c2cccs2)cc1,-18.3%,.,15.8µM*,1.4%
Cc1cc(Nc2ccccc2)n(-c2nc3ccccc3[nH]2)n1,-4.8%,-116.5%,1.0%,35.5µM*
Cc1cc(C)c2c(=O)n(CC(=O)N3CCC(N4CCCCC4)CC3)sc2n1,?,3.6%,-4.9%,?
CC(C)c1ccc(N2C(=O)CC(Sc3ncn[nH]3)C2=O)cc1 (stereo unspecified),-18.0%,-32.3%,1.6%,56.2µM*
O=C1C=CC(=O)N1c1cccc(-c2ccccc2)c1,5.01µM*,-48.4%,?,2.51µM*
CCCCc1nc2c(c3c1C[C@H](C)OC3)CN(C(=O)Cc1cccs1)CC2,.,.,-6.3%[11.5 µM],.
Cc1ccc(-c2nc3ccccc3[nH]2)cn1,-14.7%,-23.3%,-28.6%,?
CCOc1ccc(C(=O)Nc2cccc(C)n2)cc1,-13.9%,-9.0%,15.8µM*,?
Cc1ccc2nc(N)[nH]c(=O)c2c1Sc1ccncc1,0.0%,.,.,.
CN1CCN(/N=C/c2nc(-c3cccc([N+](=O)[O-])c3)n3ccccc23)CC1,-5.4%,8.9%,4.5%,2.6%
O=C1c2cccc3c([N+](=O)[O-])ccc(c23)C(=O)N1c1ccc(Cl)cn1,-1.5%,-161.6%,3.7%,?
COc1cc(/C=C2/C(=O)N(c3ccc(C(=O)O)cc3)N=C2C)cc(OC)c1O,?,7.8%,?,-15.9%
COc1cccc(OCC(=O)Nc2c(C(=O)Nc3ccc(OC)cc3OC)oc3ccccc23)c1,.,9.7%,.,.
CCC(=O)Oc1ccc(-c2nc(-c3cccnc3)no2)cc1,-19.8%,-53.2%,7.94µM*,?
CCn1c(C(=O)N2CCCC(C(=O)NCCCc3ccccc3)C2)cc2sccc21 (stereo unspecified),-16.2%,-5.8%,3.8%,-5.7%
Cc1cccc(NC(=O)c2ccc([N+](=O)[O-])s2)n1,0.6%,-27.0%,0.5%,15.8µM*
O=C(/C=C/c1ccc(OC2CSC2)cc1)c1ccccc1,?,-17.6%,25.1µM*,?
Cc1cccc(-c2n[nH]c(=S)n2-c2ccccc2)c1[N+](=O)[O-],7.08µM*,18.3%,?,-10.8%
Cc1nn(-c2nc3ccccc3[nH]2)c(N)c1-c1ccccc1,0.9%,-6.0%,-14.9%,28.2µM*
Cc1cc(NC(=O)c2ccccc2F)n(-c2nc3ccccc3[nH]2)n1,0.9%,-3.3%,0.8%,17.7%
S=c1[nH]nc(CSc2nc3ccccc3s2)n1C1CCCCC1,?,15.1%,11.2µM*,-5.8%
SMILES,TbPYK inhibitor,NS1 inh,LmPK inh,RE007 growth inh
CCCCCOc1ccc(C(=O)CCN2CCOCC2)cc1,-5.0%,-26.5%,1.7%,17.8µM*
CCN(C(=O)CSc1nc2ccccc2nc1Cc1cccc(OC)c1)c1cccc(C)c1,2.0%,.,.,.
Cc1ccc2c(c1)COc1c3ccc(C(=O)N4CCOCC4)cc3nn1-2,-15.0%,-6.2%,15.8µM*,-33.0%
c1ccc(-c2nnc(CN3CCCCC3)o2)cc1,-3.9%,4.8%,-7.0%,.
O=C(O)[C@@H]1[C@H](C(=O)O)[C@]2(Cl)C(Cl)=C(Cl)[C@@]1(Cl)C2(Cl)Cl,.,-12.4%,.,.
COc1cc(OC)cc(-c2cc3ccc(OC)cc3cn2)c1,?,.,.,39.8µM*
COc1cccc(C(=O)O/N=C(\N)c2ccccn2)c1,?,-31.8%,14.1µM*,?
Cc1ccnc2nc(C(=O)Nc3ccc4c(c3)OCO4)nn12,-20.7%,-5.5%,15.8µM*,-10.3%
Cc1cc(C)n(CCc2nc3c4ccccc4n(CC(=O)Nc4ccc(Cl)cc4F)c(=O)n3n2)n1,.,29.4%,.,.
Cc1ccccc1NC(=O)N1CCCC1C(=O)NCc1cccs1 (stereo unspecified),-7.0%,2.2%,0.3%,20.2%
CCOc1ccc(/C=C/C(=O)c2ccccc2)cc1,-6.3%,-36.3%,15.8µM*,.
O=C1CC(Sc2cccs2)C(=O)N1c1ccccc1 (stereo unspecified),-5.1%,-63.1%,0.6%,?
Cc1c([N+](=O)[O-])cc(N2C(=O)C=CC2=O)cc1[N+](=O)[O-],25.1µM*,.,.,-15.7%
CO[C@@H]1/C=C\O[C@]2(C)Oc3c(C)c(O)c4c(O)c(cc(O)c4c3C2=O)NC(=O)/C(C)=C\C=C/[C@H](C)[C@@H](O)[C@H](C)[C@H](O)C(C)[C@H](OC(C)=O)[C@@H]1C (stereo partly specified),.,-10.5%,.,.
CCCNS(=O)(=O)c1ccc2nc(NC(=O)c3ccc(F)cc3)sc2c1,1µM*,.,.,.
Cc1ccc(-n2c(=S)[nH]c3c(oc4ccccc43)c2=O)cc1,-15.7%,21.9%,7.2%,.
Cc1ccc(N2C(=O)C3C4C=CC(CC4)C3C2=O)cc1[N+](=O)[O-] (stereo unspecified),1.2%,-12.9%,35.7%,-10.9%
Fc1ccc(-n2nnc(-c3nccs3)n2)cc1,-20.5%,-5.2%,14.1µM*,?
Clc1nssc1=Nc1ccc(Br)cc1,?,.,1.9%,?
COc1ccccc1Nc1nnc(SCC2CCCCO2)s1 (stereo unspecified),-14.5%,.,14.1µM*,-21.0%
CCOc1ccc(S(=O)(=O)N2CCN(c3ccccc3)CC2)cc1C(N)=O,5.4%,.,.,.
C=CCn1c(-c2cc(Cl)ccc2OC)n[nH]c1=S,?,7.1%,12.6µM*,12.9%
COc1ccc(C(=O)CCN2CCN(c3ccc(OC)cc3)CC2)cc1,5.9%,7.8%,-7.1%,?
CCOC(=O)c1ccc(NC(=O)c2c(NCc3ccc(OC)c(OC)c3OC)sc3c2CCC(C)C3)cc1 (stereo unspecified),-8.0%,.,.,.
Cc1cccc(N/C=C/C(=O)c2cccs2)c1C,-11.9%,-9.6%,15.8µM*,-15.4%
O=c1c(Br)ccc(Br)cc1Br,-15.5%,.,.,2.24µM*
O=C(Nc1ccc2c(c1)nc1n2CCSC1)c1ccccc1,-17.5%,-11.3%,15.8µM*,-14.7%
